# Data: PubChem BioAssay (NCI)
# About 79,000 compounds went through this panel and 15% of them were active in at least one assay; those are over-represented in the sample as a whole. Unmarked numbers belong to inactive results. Active and inactive are the calls of the source. Cut-off read from the data, not from the text of the source: active = growth inhibition above about 70%; inactive = the rest.
# Key:
# [1] = NCI Yeast Anticancer Drug Screen. Data for the wt1 strain (AID 149);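 note: 0% = growth of vehicle-treated wt1 cultures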; details: S. cerevisiae wt1 strain (SPY 50644) growth inhibition, active compounds read high
# In short: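 Vehicle-normalised growth inhibition; strain wt1; compound exposure.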
# [2] = NCI Yeast Anticancer Drug Screen. Data for the rad50EPP+ strain (AID 151);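 note: 0% = growth of vehicle-treated control cultures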; details: S. cerevisiae rad50 mutant strain, active compounds read high
# In short: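 One strain with a rad50 alteration (rad50EPP+) was compound-treated, its growth then compared to that of vehicle controls.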
# [3] = NCI Yeast Anticancer Drug Screen. Data for the mgt1 strain (AID 153); details: S. cerevisiae mgt1 mutant growth inhibition, active compounds read high
# In short: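 After exposure of the mgt1 yeast mutant to compound, growth was measured and reported as inhibition compared with vehicle controls.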
# [4] = NCI Yeast Anticancer Drug Screen. Data for the rad50 strain (AID 155);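 note: 0% = growth of vehicle-only cultures of the same strain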; details: S. cerevisiae rad50 strain growth inhibition, active compounds read high
# In short: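 A DNA repair-deficient yeast mutant serves as the test organism; compound-induced growth inhibition is calculated against vehicle-treated cells.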
# [5] = NCI Yeast Anticancer Drug Screen. Data for the rad14 strain (AID 159);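 note: 0% = growth of vehicle-treated control cultures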; details: S. cerevisiae rad14 strain growth inhibition, active compounds read high
# In short: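 Vehicle-treated cultures served as the baseline for growth inhibition of a DNA repair-mutant yeast strain exposed to each compound.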
# [6] = NCI Yeast Anticancer Drug Screen. Data for the sgs1 mgt1 strain (AID 161);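 note: 0% = growth of cultures given vehicle only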; details: S. cerevisiae sgs1 mgt1 strain, active compounds read high
# In short: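 Genetically altered yeast, compound exposure, growth inhibition relative to vehicle.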
# [7] = NCI Yeast Anticancer Drug Screen. Data for the cln2 rad14 strain (AID 165);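 note: 0% = growth equal to vehicle treated cultures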; details: S. cerevisiae cln2 rad14 strain, active compounds read high
# In short: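 Growth of compound-exposed yeast (cln2 rad14 genotype) measured and expressed as inhibition relative to vehicle.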
# [8] = NCI Yeast Anticancer Drug Screen. Data for the bub3 strain (AID 167); details: S. cerevisiae bub3 mutant strain, active compounds read high
# In short: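 Inhibition values come from growth of compound-treated mutant yeast normalised to vehicle-treated controls.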
# [9] = NCI Yeast Anticancer Drug Screen. Data for the wt2 strain (AID 169);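 note: 0% = growth of vehicle-treated yeast cultures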; details: S. cerevisiae wt2 strain growth inhibition, active compounds read high
# In short: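 Genetically defined yeast strains from a DNA-repair/cell-cycle panel were used. Compound-exposed yeast growth was measured, and the inhibition was calculated relative to vehicle treatment.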
# [10] = NCI Yeast Anticancer Drug Screen. Data for the mlh1 strain (AID 171);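 note: 0% = growth of vehicle-treated control cultures of the same strain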; details: S. cerevisiae mlh1 strain growth inhibition, active compounds read high
# In short: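 Here the genetically defined yeast mutant is grown with each compound, and the extent to which its growth falls below that of vehicle-exposed cells is reported.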
# [11] = NCI Yeast Anticancer Drug Screen. Data for the sgs1 strain (AID 173);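 note: 0% = growth of vehicle-only control cultures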; details: S. cerevisiae sgs1 mutant, active compounds read high
# In short: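 Relative growth inhibition, referenced to vehicle, was determined in a yeast strain with a defined alteration affecting DNA damage repair or cell cycle control after compound exposure.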
# [12] = NCI Yeast Anticancer Drug Screen. Data for the mlh1 rad18 strain (AID 175); details: S. cerevisiae mlh1 rad18 strain growth inhibition, active compounds read high
# In short: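 In this whole-cell yeast screen, a strain with altered DNA damage repair is challenged with compound, and its growth is measured against matched vehicle-treated controls.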
# [13] = NCI Yeast Anticancer Drug Screen. Data for the rad18 strain (AID 177); details: S. cerevisiae rad18 mutant growth inhibition, active compounds read high
# In short: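 Screen uses a yeast strain with a defined lesion in DNA damage repair; compound effect is read as loss of growth compared to untreated vehicle cultures.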
# [14] = NCI Yeast Anticancer Drug Screen. Data for the mec2-1 strain (AID 157); details: S. cerevisiae mec2-1 strain, active compounds read high
# In short: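 Test agents were screened against the mec2-1 yeast strain, with defined DNA repair or cell cycle alteration. Growth was scored as inhibition against vehicle-only controls.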
# [15] = NCI Yeast Anticancer Drug Screen. Data for the CLN2oe strain (AID 163);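 note: 0% = growth of vehicle-only control cultures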; details: S. cerevisiae CLN2oe strain, active compounds read high
# In short: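 Here, growth inhibition in a cell-cycle-altered yeast strain after compound exposure was quantified against vehicle control growth.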
# [16] = at 5.0 µM (retest, dose inferred, filed as 0.5)
# [17] = at 50.0 µM (retest, dose inferred, filed as 5.0)
smiles,measurement,setting,value
Oc1cccc2nc3ccccc3nc12,growth inhibition,[1]; at 1.2 µM,-55%
same,growth inhibition,[1]; at 3.7 µM,-46%
same,growth inhibition,[1]; at 11.0 µM,-30%
same,growth inhibition,[1]; at 33.0 µM,1%
same,growth inhibition,[1]; at 100.0 µM,88% (active)
same,growth inhibition,[2]; at 1.2 µM,-47%
same,growth inhibition,[2]; at 3.7 µM,-31%
same,growth inhibition,[2]; at 11.0 µM,6%
same,growth inhibition,[2]; at 33.0 µM,63%
same,growth inhibition,[2]; at 100.0 µM,96% (active)
same,growth inhibition,[3]; at 1.2 µM,-22%
same,growth inhibition,[3]; at 3.7 µM,-14%
same,growth inhibition,[3]; at 11.0 µM,6%
same,growth inhibition,[3]; at 33.0 µM,20%
same,growth inhibition,[3]; at 100.0 µM,91% (active)
same,growth inhibition,[4]; at 1.2 µM,-4%
same,growth inhibition,[4]; at 3.7 µM,-8%
same,growth inhibition,[4]; [16],-14%
same,growth inhibition,[4]; at 11.0 µM,5%
same,growth inhibition,[4]; at 33.0 µM,54%
same,growth inhibition,[4]; [17],73% (active)
same,growth inhibition,[4]; at 50.0 µM,65.4%
same,growth inhibition,[4]; at 100.0 µM,95% (active)
same,growth inhibition,[5]; at 1.2 µM,-31%
same,growth inhibition,[5]; at 3.7 µM,-32%
same,growth inhibition,[5]; at 11.0 µM,-27%
same,growth inhibition,[5]; at 33.0 µM,19%
same,growth inhibition,[5]; at 100.0 µM,92% (active)
same,growth inhibition,[6]; [16],-4%
same,growth inhibition,[6]; [17],29%
same,growth inhibition,[6]; at 50.0 µM,21%
same,growth inhibition,[7]; [16],1%
same,growth inhibition,[7]; [17],13%
same,growth inhibition,[7]; at 50.0 µM,35.4%
same,growth inhibition,[8]; at 1.2 µM,-31%
same,growth inhibition,[8]; at 3.7 µM,-28%
same,growth inhibition,[8]; [16],-3%
same,growth inhibition,[8]; at 11.0 µM,-16%
same,growth inhibition,[8]; at 33.0 µM,-4%
same,growth inhibition,[8]; [17],35%
same,growth inhibition,[8]; at 50.0 µM,47.2%
same,growth inhibition,[8]; at 100.0 µM,94% (active)
same,growth inhibition,[9]; at 1.2 µM,-48%
same,growth inhibition,[9]; at 3.7 µM,-44%
same,growth inhibition,[9]; at 11.0 µM,-39%
same,growth inhibition,[9]; at 33.0 µM,-9%
same,growth inhibition,[9]; at 100.0 µM,75% (active)
same,growth inhibition,[10]; at 1.2 µM,-58%
same,growth inhibition,[10]; at 3.7 µM,-33%
same,growth inhibition,[10]; at 11.0 µM,-27%
same,growth inhibition,[10]; at 33.0 µM,12%
same,growth inhibition,[10]; at 100.0 µM,92% (active)
same,growth inhibition,[11]; at 1.2 µM,-43%
same,growth inhibition,[11]; at 3.7 µM,-44%
same,growth inhibition,[11]; at 11.0 µM,-41%
same,growth inhibition,[11]; at 33.0 µM,-18%
same,growth inhibition,[11]; at 100.0 µM,86% (active)
same,growth inhibition,[12]; [16],-41%
same,growth inhibition,[12]; [17],58%
same,growth inhibition,[12]; at 50.0 µM,64.5%
same,growth inhibition,[13]; at 1.2 µM,-29%
same,growth inhibition,[13]; at 3.7 µM,-26%
same,growth inhibition,[13]; at 11.0 µM,-14%
same,growth inhibition,[13]; at 33.0 µM,27%
same,growth inhibition,[13]; at 100.0 µM,93% (active)
Cc1c(N)nc([C@H](CC(N)=O)NC[C@H](N)C(N)=O)nc1C(=O)N[C@H](C(=O)N[C@H](C)[C@@H](O)[C@H](C)C(=O)N[C@H](C(=O)NCCc1nc(-c2nc(C(=O)NCCC[S+](C)C)cs2)cs1)[C@@H](C)O)C(OC1OC(CO)C(O)C(O)C1OC1OC(CO)C(O)C(OC(N)=O)C1O)c1cnc[nH]1 (stereo partly drawn),growth inhibition,[1]; at 1.2 µM,0%
same,growth inhibition,[1]; at 3.7 µM,1%
same,growth inhibition,[1]; at 11.0 µM,11%
same,growth inhibition,[1]; at 33.0 µM,27%
same,growth inhibition,[1]; at 100.0 µM,74% (active)
same,growth inhibition,[2]; at 1.2 µM,0%
same,growth inhibition,[2]; at 3.7 µM,7%
same,growth inhibition,[2]; at 11.0 µM,31%
same,growth inhibition,[2]; at 33.0 µM,68%
same,growth inhibition,[2]; at 100.0 µM,94% (active)
same,growth inhibition,[3]; at 1.2 µM,-3%
same,growth inhibition,[3]; at 3.7 µM,2%
same,growth inhibition,[3]; at 11.0 µM,11%
same,growth inhibition,[3]; at 33.0 µM,35%
same,growth inhibition,[3]; at 100.0 µM,91% (active)
same,growth inhibition,[4]; at 1.2 µM,8%
same,growth inhibition,[4]; at 3.7 µM,27%
same,growth inhibition,[4]; [16],98% (active)
same,growth inhibition,[4]; at 11.0 µM,63%
same,growth inhibition,[4]; at 33.0 µM,94% (active)
same,growth inhibition,[4]; [17],99% (active)
same,growth inhibition,[4]; at 50.0 µM,93.2% (active)
same,growth inhibition,[4]; at 100.0 µM,95% (active)
same,growth inhibition,[14]; at 1.2 µM,1%
same,growth inhibition,[14]; at 3.7 µM,12%
same,growth inhibition,[14]; [16],99% (active)
same,growth inhibition,[14]; at 11.0 µM,29%
same,growth inhibition,[14]; at 33.0 µM,52%
same,growth inhibition,[14]; [17],99% (active)
same,growth inhibition,[14]; at 50.0 µM,93.5% (active)
same,growth inhibition,[14]; at 100.0 µM,94% (active)
same,growth inhibition,[5]; at 1.2 µM,4%
same,growth inhibition,[5]; at 3.7 µM,11%
same,growth inhibition,[5]; at 11.0 µM,29%
same,growth inhibition,[5]; at 33.0 µM,78% (active)
same,growth inhibition,[5]; at 100.0 µM,95% (active)
same,growth inhibition,[6]; [16],98% (active)
same,growth inhibition,[6]; [17],99% (active)
same,growth inhibition,[6]; at 50.0 µM,93.3% (active)
same,growth inhibition,[15]; at 1.2 µM,2%
same,growth inhibition,[15]; at 3.7 µM,-7%
same,growth inhibition,[15]; at 11.0 µM,14%
same,growth inhibition,[15]; at 33.0 µM,43%
same,growth inhibition,[15]; at 100.0 µM,94% (active)
same,growth inhibition,[7]; [16],96% (active)
same,growth inhibition,[7]; [17],98% (active)
same,growth inhibition,[7]; at 50.0 µM,89.8% (active)
same,growth inhibition,[8]; at 1.2 µM,-2%
same,growth inhibition,[8]; at 3.7 µM,2%
same,growth inhibition,[8]; [16],98% (active)
same,growth inhibition,[8]; at 11.0 µM,14%
same,growth inhibition,[8]; at 33.0 µM,53%
same,growth inhibition,[8]; [17],99% (active)
same,growth inhibition,[8]; at 50.0 µM,93.7% (active)
same,growth inhibition,[8]; at 100.0 µM,91% (active)
same,growth inhibition,[9]; at 1.2 µM,0%
same,growth inhibition,[9]; at 3.7 µM,2%
same,growth inhibition,[9]; at 11.0 µM,21%
same,growth inhibition,[9]; at 33.0 µM,54%
same,growth inhibition,[9]; at 100.0 µM,93% (active)
same,growth inhibition,[10]; at 1.2 µM,0%
same,growth inhibition,[10]; at 3.7 µM,4%
same,growth inhibition,[10]; at 11.0 µM,18%
same,growth inhibition,[10]; at 33.0 µM,61%
same,growth inhibition,[10]; at 100.0 µM,95% (active)
same,growth inhibition,[11]; at 1.2 µM,2%
same,growth inhibition,[11]; at 3.7 µM,8%
same,growth inhibition,[11]; at 11.0 µM,31%
same,growth inhibition,[11]; at 33.0 µM,77% (active)
same,growth inhibition,[11]; at 100.0 µM,96% (active)
same,growth inhibition,[12]; [16],99% (active)
same,growth inhibition,[12]; [17],99% (active)
same,growth inhibition,[12]; at 50.0 µM,92.8% (active)
same,growth inhibition,[13]; at 1.2 µM,6%
same,growth inhibition,[13]; at 3.7 µM,27%
same,growth inhibition,[13]; at 11.0 µM,67%
same,growth inhibition,[13]; at 33.0 µM,94% (active)
same,growth inhibition,[13]; at 100.0 µM,97% (active)
